FUS yeast rescue – FUS proteinopathy suppression in yeast | S. cerevisiae FUS-expressing, growth rescue, OD600, 24 h | Potency, µM (top dose mostly 76.6 µM), most hits filed as activators | actives 0.24% (n = 390,000) | AID 1347120;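 further: plate controls were DMSO vehicle for no effect and reference control for full effect; nearly all actives have a fitted effect of over 55% in size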
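Galactose (2%) drives FUS expression in yeast precultured in raffinose; seeding density OD 0.005. Test compounds incubated 24hr at 30C and 99% humidity before absorbance at 600 nm was measured.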
TDP-43 yeast inh – TDP-43 toxicity inhibition in yeast | actives 1.8% (n = 410,000) | Potency, µM (titrated, usually from 46.1 µM), for the others: at the top dose growth rescue (activation), actives largely listed as activators | TDP-43 expressing yeast growth rescue, BacTiter-Glo, 24 h; further: % of control where 0% means no effect; nearly all actives have a fitted effect of over 50% in size
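Cell-based yeast growth screen: TDP-43 expression induced in galactose, inoculum OD600=0.02 after raffinose pregrowth to mid-log. Read-out BacTiter-Glo luminescence at 24 hr, 30 deg C; inhibition of toxicity seen as signal increase.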
aSyn rescue – alpha-synuclein toxicity inhibition in yeast; Yeast expressing alpha-synuclein, growth rescue, BacTiter-Glo, 24 h; Potency, µM (top dose mostly 46.1 µM), for the others: at the highest dose growth rescue (activation), most hits filed as activators; actives 0.14% (n = 370,000); AID 652106; further: % of control where 0% means no effect; nearly all actives have a fitted effect of over 65% in size
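Rescue of yeast growth: cells expressing toxic alpha-synuclein, induced in galactose at OD600 0.02, incubated with compound 24 h at 30 C. ATP luminescence quantified growth; inhibitors of toxicity appear as activators.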
Abeta yeast res – restores growth of yeast expressing A-beta42 peptide; yeast expressing A-beta42, growth rescue, OD600, 48 h; response scale: 0% DMSO, 100% iron-clioquinol control; Potency, µM (titrated, usually from 46.1 µM), hits mostly activators; actives 0.063% (n = 410,000); further: nearly all actives have a fitted effect of over 55% in size
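Yeast A-beta toxicity model in growth medium with pinned compounds, 48 h at 30 C; growth read as absorbance at 600 nm. Normalized to FeCl3/clioquinol equimolar mix (positive) and DMSO (negative).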
Mito fusion act – mitochondrial division inhibition or fusion activation; S. cerevisiae fusion-defective mutant growth rescue, CellTiterGlo 48 h; Potency, µM (top dose mostly 46.1 µM), for inactives: at the highest dose growth rescue (activation), usual class: activators; actives 0.23% (n = 320,000); further: % of control where 0% means no effect; nearly all actives have a fitted effect of over 45% in size
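Compounds are tested for their ability to restore growth of mitochondrial fusion-defective yeast strains at non-permissive 37C in YPEG medium over 48 hours. Viability is quantified by luciferase luminescence.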
* = called active by the depositor; i = inactive; ? = inconclusive; . = no result shown; ! = not active in a repeat; [ ] = another dose, or the depositor's remark. A selection: hits, their analogues and other compounds. The true share with any hit is near 2.2%. The call rests on the fitted dose curve; in most records, active means well fitted curve in the direction sought with a large enough effect; inconclusive means small, poorly fitted or top-dose-only effect, or another doubt; inactive means no such curve, though single readings can be large; an effect the other way counts as inactive or inconclusive. Potency means the concentration at half of the fitted maximal effect.

SMILES | FUS yeast rescue | TDP-43 yeast inh | aSyn rescue | Abeta yeast res | Mito fusion act
Cc1ccc(S(=O)(=O)C(CNS(=O)(=O)c2ccc(F)c(C(F)(F)F)c2)c2ccco2)cc1 (stereo not given) | i | 3.98µM* | . | i | .
Cc1cc(Nc2ccccc2)n(-c2cccc(Cl)c2)n1 | i | 14.1µM* | -8.6% | i | 0.6%
CCCCCCN1C[C@@H](n2cc(COC(=O)c3ccccc3)nn2)[C@H](O)C[C@@H]1c1ccccc1 | i | 19.3% | 25.1µM* | i | .
CCC(C)(C)NC(=O)C1CCCN(S(=O)(=O)c2ccc3c(c2)CC(C)N3C(=O)C2CC2)C1 (stereo not given) | i | -0.1% | 1.2% | i | 11.2µM*
COc1ccc(NC(=O)Nc2ccc3c(c2)C(=O)N([C@H](C)CO)C[C@H](C)[C@@H](CN(C)Cc2ccc(Cl)c(Cl)c2)OCCCC[C@@H](C)O3)cc1 | ? | 6.1% | -2.0% | i | .
COc1cccc(C(=O)NCCc2csc(-c3cccc(F)c3)n2)c1OC | i | ? | . | i | .
CNCC(=O)Nc1ccc(OC(F)(F)F)cc1 | i | 27.6% | 3.1% | i | -0.7%
Oc1ccccc1/C=N/Nc1cccc2cccnc12 | i | 17.8µM* | -16.6% | i | -10.7%
Clc1ccc(CSc2nnc(-c3c[nH]c4ccccc34)o2)cc1 | i | -17.7% | -0.8% | i | 4.4%
Cc1cccc(NC(=S)/N=C(\N)Nc2nc(C)c3ccccc3n2)c1 | i | 20µM* | -9.7% | ? | 17.7%
CCOc1ccccc1NC(=O)CSc1nc2cc(OC)c(OC)cc2c2nc(CCn3c(C)nc4ccccc43)nn12 | ? | -2.6% | . | i | .
Cc1cccc(N2CCN(C(=O)COc3ccc4c(c3)CCC4)CC2)c1C | . | 19.6% | 8.2% | i | 10.1%
Nc1c(S(=O)(=O)c2ccccc2)nnn1-c1ccccc1 | i | -2.8% | 7.2% | i | 0.5%
Cc1ccccc1CN1CCCCC(NC(=O)c2cccc(C(F)(F)F)c2)C1=O (stereo not given) | i | . | . | . | .
Cc1cc2cc3c(cc2nc1SCC(=O)O)OCCO3 | i | 9.3% | -0.7% | i | 4.7%
Cc1ccc(F)cc1NS(=O)(=O)c1ccc(Cl)s1 | i | 35.5µM* | 12.8%[1.84 µM] | i | 11.3%
COc1ccc(OC(F)(F)F)cc1CC1(C)C(=O)Nc2ccc(S(=O)(=O)NC3CCCCC3)cc21 (stereo not given) | 31.6µM* | 11.7% | -6.2% | i | .
COc1ccc(NC(=O)c2cc(-c3cc(F)ccc3OC)n[nH]2)cc1OC | i | 35.5µM* | -1.8% | i | .
C[C@H]1[C@@H](OC(=O)NCc2ccccc2)CC[C@@]23CCCN2C(=O)CCC[C@@H]13 | i | . | . | . | .
O=C(NCc1ccccc1Cl)c1cccc(C(F)(F)F)c1 | i | 35.5µM* | 7.4% | i | 4.8%
O=C1C(Cc2ccccc2)Nc2ncnc(N3CCc4ccccc4C3)c2N1Cc1ccc(Cl)cc1 (stereo not given) | ? | 6.4% | 15.2% | i | 10µM*
COc1ccc(-c2nc3ccc(NC(=O)CO)cc3c(=O)n2Cc2cccc(Cl)c2)cc1COc1ccc(NC(C)=O)cc1 | . | . | 4.9% | . | .
COc1ccc2c(c1)CC[C@@H]1[C@@H]2CC[C@]2(C)[C@@H](C(C)=O)C[C@@H]12 | i | 3.1% | 9.1% | i | -1.4%
COc1ccc2c(c1)NC(=O)CC(c1ccccc1)=N2 | i | 14.1µM* | -8.4% | i | -4.3%
Brc1ccc(Oc2nnnn2-c2ccccc2)cc1 | i | 15.8µM* | -0.9% | i | 0.4%
SMILES | FUS yeast rescue | TDP-43 yeast inh | aSyn rescue | Abeta yeast res | Mito fusion act
Cc1[nH]c2ccccc2c1C(=O)CCl | i | 15.8µM* | 1.7% | i | -18.5%
COc1ccc(C(O)c2nc(-c3cccc(C(F)(F)F)c3)cs2)cc1 (stereo not given) | ? | 22.4µM* | 11.5% | i | .
C[C@@H]1C(c2ccccc2)=NN(c2ccc(Br)cc2)[C@H]1C(=O)N1CCOC1=O | i | ? | 20µM* | i | .
Cn1nc(-c2ccc(F)cc2)nc2c(=O)n(C)c(=O)nc1-2 | . | . | -84.4% | . | .
COc1ccc(Cn2c(=S)[nH]c3ccccc32)cc1 | i | 16.3% | -16.3% | 11.2µM* | -0.9%
O=S(=O)(Nc1c(Br)cc(Br)c2cccnc12)C1CC1 | . | . | 3.8% | . | .
O=C(Nc1cccnc1)C1Cc2c(-c3ccccc3Oc3ccccc3)ccnc2O1 (stereo not given) | i | 28.2µM* | 5.9% | i | .
COC(=O)[C@@]1(Cc2ccc(OC)cc2)[C@H]2c3cc(C(=O)N4CCCC4)n(Cc4ccc(S(C)(=O)=O)cc4)c3C[C@H]2CN1C(=O)c1ccccc1 | 25.1µM* | 10.9% | 4.1% | i | .
CCCCCN1CCCCC(NC(=O)c2c(F)cccc2F)C1=O (stereo not given) | i | . | . | . | .
CCOC(=O)c1cn2nc(SCc3ccccc3)nc2nc1C | i | 15.8µM* | 1.1% | i | -1.8%
COc1cc2c(cc1/C=C/C(=O)O)OC(C)C2 (stereo not given) | i | ? | 0.9% | i | -6.5%

Screening results from PubChem BioAssay.
